Source: PubChem BioAssay
CIT2 TOR yeast = alters CIT2-GFP fluorescence in TOR pathway yeast screen; GFP response vs DMSO, % at 10 µM; AID 2029; hit rate 0.065% among 320,000; S. cerevisiae CIT2-GFP strain, flow cytometry, 3 h; 100 means same as DMSO wells;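 active means GFP response relative to DMSO above a set limit, near the screen mean plus 3 SD, cut at about 150% in these data; inconclusive means Fewer than 70 cells measured for a yeast strain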;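 further: ratio of well median GFP fluorescence to mean of DMSO wells on the plate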
MEP2 TOR yeast = yeast TOR pathway MEP2-GFP modulation; S. cerevisiae MEP2-GFP strain, flow cytometry GFP, 3 h; 100% = DMSO control level; hit rate 0.51% among 330,000; GFP response vs DMSO, % at 10 µM; AID 2016;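 active means GFP response versus DMSO above a set limit, roughly screen mean plus 3 SD, cut at about 180% in these data; inconclusive means fewer than 70 cells counted for a yeast strain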;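 further: median GFP fluorescence of the barcode-gated MEP2-GFP cells per well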
LAP4 TOR yeast = yeast TOR pathway LAP4-GFP modulation. S. cerevisiae LAP4-GFP multiplex, flow cytometry GFP, 3 h; median GFP as percent of DMSO wells. GFP response vs DMSO, % at 10 µM. hit rate 0.34% among 320,000. AID 2023;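 active means GFP response vs DMSO above a set limit, about the screen mean plus 3 SD, cut at about 150% in these data; inconclusive means under 70 cell events counted for the yeast strain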
RPL19A-GFP yeast = modulators of TOR pathway RPL19A-GFP in S. cerevisiae; percent response vs DMSO, % at 10 µM; S. cerevisiae RPL19A-GFP strain, flow cytometry, 3 h; stronger effect = lower value; hit rate 0.3% among 330,000;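 active means percent response vs DMSO below 50%; inconclusive means fewer than 70 events counted for the yeast strain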;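 further: median channel GFP fluorescence of the barcoded RPL19A-GFP strain; ratio of sample median GFP to plate DMSO average so 100% = DMSO; lower means less RPL19A-GFP as with rapamycin TOR inhibition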
VLA-4 inh = inhibition in a human VLA-4 binding assay; P13612; VLA-4 expressing cells, ligand binding flow cytometry; inhibition, % (about 7 µM as worked out from the volumes in the protocol); hit rate 0.2% among 330,000; AID 2557; in the data active means inhibition above about 50%
Target sequence (P13612 whole entry, looked up): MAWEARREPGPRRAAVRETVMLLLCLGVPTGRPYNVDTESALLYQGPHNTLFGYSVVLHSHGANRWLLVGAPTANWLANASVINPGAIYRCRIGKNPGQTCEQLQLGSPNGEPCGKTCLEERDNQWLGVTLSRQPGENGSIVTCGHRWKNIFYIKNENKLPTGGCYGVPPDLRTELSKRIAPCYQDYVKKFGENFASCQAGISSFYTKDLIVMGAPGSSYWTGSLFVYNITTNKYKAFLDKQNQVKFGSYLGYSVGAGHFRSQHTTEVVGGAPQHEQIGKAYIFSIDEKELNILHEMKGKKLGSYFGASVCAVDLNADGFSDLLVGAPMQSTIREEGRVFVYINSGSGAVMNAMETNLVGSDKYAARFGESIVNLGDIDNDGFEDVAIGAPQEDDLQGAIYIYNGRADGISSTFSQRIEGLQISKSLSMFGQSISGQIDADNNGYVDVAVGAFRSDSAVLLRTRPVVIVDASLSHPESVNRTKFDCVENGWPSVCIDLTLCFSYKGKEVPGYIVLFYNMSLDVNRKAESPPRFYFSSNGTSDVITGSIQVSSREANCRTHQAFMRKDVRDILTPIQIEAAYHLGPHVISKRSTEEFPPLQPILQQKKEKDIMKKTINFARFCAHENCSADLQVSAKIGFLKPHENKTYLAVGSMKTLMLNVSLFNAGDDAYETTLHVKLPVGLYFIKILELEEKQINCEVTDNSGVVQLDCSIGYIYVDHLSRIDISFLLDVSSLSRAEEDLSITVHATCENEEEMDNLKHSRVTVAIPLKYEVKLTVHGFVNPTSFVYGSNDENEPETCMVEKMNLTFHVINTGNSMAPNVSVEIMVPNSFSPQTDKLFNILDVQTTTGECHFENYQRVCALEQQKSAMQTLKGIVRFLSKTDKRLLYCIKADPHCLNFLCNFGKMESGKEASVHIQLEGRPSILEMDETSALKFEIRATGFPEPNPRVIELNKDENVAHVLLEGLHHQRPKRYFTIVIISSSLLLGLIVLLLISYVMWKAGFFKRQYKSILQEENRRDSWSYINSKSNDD
AGP1-GFP MLPCN = alters AGP1-GFP fluorescence in TOR pathway yeast screen | S. cerevisiae AGP1-GFP multiplex flow cytometry, 3 h; GFP as percent of DMSO wells | GFP response vs DMSO, % at 10 µM | hit rate 0.02% among 320,000 | AID 2066;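 active means GFP response relative to DMSO above a set limit, near screen average plus 3 SD, cut at about 150% in these data; inconclusive means fewer than 70 cells counted for the yeast strain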;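 further: median GFP channel fluorescence of the gated AGP1 strain per well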
VLA-4 mod pick = human VLA-4 allosteric modulation in cherry picked compounds; shares compounds with VLA-4 inh; U937 cells, HUTS-21 LIBS mAb binding, flow cytometry; LDV ligand present at threefold Kd; inhibition, % at 6.7 µM; hit rate 2% among 1,300; AID 2813; in the data active means inhibition above about 40%;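 further: 0% = ligand without compound and 100% = no ligand background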
An asterisk follows results filed as active; u = inconclusive; x = no result given; [ ] = remark or other dose. An excerpt weighted towards active compounds, which were near 1.1% of everything screened.

SMILES | CIT2 TOR yeast | MEP2 TOR yeast | LAP4 TOR yeast | RPL19A-GFP yeast | VLA-4 inh | AGP1-GFP MLPCN | VLA-4 mod pick
Cc1ccc(S(=O)(=O)N2[C@@H](c3ccc4c(c3)OCO4)C(C(=O)O)=C[C@H]2CC2CCCC2)cc1 | 85.4 | 98.5 | 107.5 | 103.6 | 22.2 | 98.3 | 0.6
Cc1c(NS(=O)(=O)c2cccc(C(=O)N3CCC(C)CC3)c2)c(=O)n(-c2ccccc2)n1C | 98.9 | 97.2 | 96.0 | 93.3 | 10.1 | 97.6 | x
CCOC(=O)N1CCc2c(sc(NC(C)=O)c2C(N)=O)C1 | 98.2 | 103.9 | 108.7 | 100.6 | 8.9 | 100.5 | x
Cc1ccc(S(=O)(=O)N2[C@@H](c3cccc(C)c3)C(C(=O)O)=C[C@H]2CC2CCCC2)cc1 | 86.0 | 78.5 | 88.2 | 89.8 | 9.0 | 80.5 | -2.8
CCOC(=O)C(CC)(CC)C(=O)/C=C/c1ccc(Br)cc1 | 97.7 | 103.2 | 102.6 | 101.1 | 89.7* | 101.0 | 4.7
COC(=O)Nc1ccc(S(=O)(=O)N2CCCc3ccccc32)cc1 | 87.3 | 100.3 | 107.6 | 97.4 | 79.5* | 99.3 | 0.7
COc1ccccc1C1c2ccc3ccccc3c2Oc2ncn(CCN(C)C)c(=N)c21 (centres undefined) | 93.5 | 102.6 | 94.6 | 92.2 | 20.4 | 85.1 | x
COc1ccc(OC)c(S(=O)(=O)NCC(c2ccco2)S(=O)(=O)c2ccccc2)c1 (centres undefined) | 109.3 | 99.8 | 98.6 | 98.2 | 76.2* | 100.2 | 0.0
COc1cccc(C(C(=O)NC2CCCCC2)N(C(=O)Cc2cccs2)c2ccc(-n3cnnn3)c(OC)c2)c1 (centres undefined) | 93.7 | 104.5 | 100.6 | 99.0 | 54.0* | 100.0 | -3.5
CCc1cc(=O)[nH]c(-n2[nH]c(-c3ccccc3)cc2=O)n1 | 103.3 | 104.3 | 102.2 | 101.6 | -8.6 | 103.5 | 3.7
Cc1ccccc1OCCC(=O)OCC(=O)N1c2ccccc2NC(=O)C1(C)C | 107.7 | 109.4 | 101.5 | 101.3 | 35.4 | 107.8 | x
CCCCCN1C(=O)Cn2c(nc3ccccc3c2=O)C1C (centres undefined) | 100.9 | 100.9 | 95.0 | 98.9 | 42.9 | 96.8 | 0.5
C=CCNC(=O)C(C)Sc1ccc(Cl)cc1 (centres undefined) | 94.6 | 96.7 | 100.8 | 100.0 | -1.3 | 106.3 | x
Cc1ccnc(SCC(=O)N2CCC(C(N)=O)CC2)n1 | u | 357.7*[may fluoresce violet] | 97.8 | 14.5*[may fluoresce violet] | 50.7* | u | 12.3
CN(C(=O)COC(=O)/C=C/c1ccc(C(F)(F)F)cc1)c1c(N)n(Cc2ccccc2)c(=O)[nH]c1=O | 104.2 | 98.3 | 114.9 | 105.2 | -5.0 | 112.1 | x
COc1ccc(/C=C/c2noc(-c3ccccc3O)n2)cc1 | 114.9 | 106.7 | 99.3 | 108.4 | -4.1 | 110.2 | x
COc1cc(/C=C/C(=O)OCC(=O)NCc2ccc(F)cc2)ccc1O | 103.0 | 109.5 | 95.5 | 101.1 | 12.4 | 102.2 | x
COc1ccccc1N(CCC#N)C(=S)Nc1ccc(S(=O)(=O)N2CCOCC2)cc1 | 101.3 | 100.3 | 118.6 | 98.5 | 0.0 | 99.8 | x
FC(F)(F)c1cccnc1N1CCN(c2ncnc3nc[nH]c23)CC1 | 97.8 | 109.8 | 106.9 | 101.5 | 49.7* | 105.9 | 7.0
C[C@H]1CN=C(N(C)C)N1CCc1ccc(F)cc1 | 97.9 | 99.5 | 94.2 | 100.7 | 31.6 | 104.8 | x
CCc1ccc([C@H]2C(C(=O)O)=C[C@@H](CC3CCCC3)N2S(=O)(=O)c2ccc(C)cc2)cc1 | 75.0 | 96.0 | 97.6 | 104.4 | 26.7 | 89.4 | 8.1
COc1ccccc1NC(=O)COC(=O)c1cc([N+](=O)[O-])ccc1N1CCCC1 | 81.3 | 95.7 | 105.7 | 91.8 | 11.1 | 92.7 | x
Cc1ccc(C(=O)N/C(=C/c2ccco2)C(=O)N2CCCCC2)cc1 | 96.2 | 86.6 | 95.8 | 96.3 | -6.4 | 96.4 | x
COC(=O)[C@@H]1[C@@H](C#N)C2(c3ccccc3-c3ccccc32)N(c2ccc(Cl)cc2)N1C#N | 91.0 | 95.4 | 92.8 | 97.0 | 57.8* | 91.9 | 39.0
CCC(Sc1nc(=O)cc(N)n1-c1cccc(C)c1)C(=O)Nc1cc(C)on1 (centres undefined) | 98.8 | 102.8 | 105.8 | 100.2 | 16.9 | 101.4 | x
SMILES | CIT2 TOR yeast | MEP2 TOR yeast | LAP4 TOR yeast | RPL19A-GFP yeast | VLA-4 inh | AGP1-GFP MLPCN | VLA-4 mod pick
CC(C)[C@H](NC(=O)[C@@H]1Cc2ccccc2CN1C(=O)OC(C)(C)C)C(=O)NCC1CCCO1 (some centres undefined) | 106.7 | 86.9 | 88.6 | 99.8 | 6.4 | 98.0 | x
COc1ccccc1-c1sc2ccccc2c1-c1ccc(OCCN2CCCCC2)cc1 | x | x | x | x | x | x | 0.0
O=C(O)C1(O)C[C@H](O)C(O)[C@@H](O)C1 (some centres undefined) | 79.1 | 103.4 | 100.7 | 99.9 | 50.4* | 87.9 | 1.3
Cc1c(NC(=O)c2ccccc2N(C)S(=O)(=O)c2ccccc2)c(=O)n(-c2ccccc2)n1C | 96.8 | 100.7 | 99.6 | 94.5 | 7.7 | 93.9 | -3.9
COc1ccc(NC(=O)c2ccc(NC(=O)CN3CCC(C(N)=O)CC3)cc2)cc1 | 99.2 | 99.8 | 100.2 | 100.7 | 6.0 | 101.7 | x
NS(=O)(=O)c1cccc(NC(=O)COC(=O)CCC2CCCC2)c1 | 98.9 | 100.5 | 97.1 | 93.7 | 0.3 | 98.2 | x
O=C(Nc1ccc(F)cc1F)N1CCN(C/C=C/c2ccccc2)CC1 | 98.6 | 94.7 | 101.3 | 100.3 | 55.0* | 101.9 | 5.1
Cc1ccccc1NC(=O)Cc1ccccc1 | 97.2 | 98.5 | 98.8 | 100.2 | -1.6 | 101.7 | x
O=C(CNC(=O)c1ccc(-c2ccccc2)cc1)OCc1c(F)cccc1Cl | 100.3 | 101.0 | 96.0 | 97.4 | 13.8 | 97.3 | x
CCc1cc2c(COC(=O)c3cccc(NS(C)(=O)=O)c3)cc(=O)oc2cc1O | 101.6 | 104.7 | 108.6 | 99.7 | -38.7 | 101.1 | x
CCOC(=O)C1(S(=O)(=O)c2ccc(Cl)cc2)CCN(Cc2ccc(C)cc2)CC1 | 85.0 | 91.1 | 82.5 | 93.3 | 9.0 | 102.6 | 6.3
COc1ccc(NS(=O)(=O)c2ccc3c(c2)NC(=O)CO3)c(OC)c1 | 98.7 | 104.2 | 108.9 | 101.8 | 4.7 | 103.8 | x
O=C(N1CCN(c2ccccn2)CC1)N1c2ccccc2Sc2ccccc21 | 91.1 | 102.4 | 101.8 | 97.0 | 66.5* | 99.1 | 0.0
CCC(=O)Nc1ccc2c(c1)ncn2-c1ccccc1 | 107.8 | 100.3 | 97.1 | 100.0 | 53.2* | 101.1 | -4.2
Cc1ccc(OCC(=O)NCCNC(=O)c2ccncc2)cc1 | 111.8 | 103.2 | 94.7 | 105.0 | -1.0 | 104.8 | x
Cc1cc(C)c(-c2cc(C(=O)Nc3c(C)n(C)n(-c4ccccc4)c3=O)[nH]n2)c(O)c1 | 89.1 | 99.9 | 101.6 | 98.2 | -1.0 | 94.2 | x
COC(=O)c1ccccc1NS(=O)(=O)c1ccc(F)cc1 | u | 89.1 | u | u | -5.7 | u | x
COc1cc2c(cc1OC)C(c1cc(OC)c(OC)cc1[N+](=O)[O-])N(C(C)=O)CC2 (centres undefined) | 106.7 | 104.5 | 101.2 | 101.3 | 41.0 | 102.0 | -6.9
